This is an account of results in PubChem BioAssay AID504861 (Broad Institute, 2011).

Out of some 1,200 compounds screened, about 290 (24%) were called active. Not shown: some 3% with an inconclusive outcome.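 The calls were made as follows: active = compounds lowering cell viability signal with fitted half-maximal concentration at most ten times their highest tested concentration; inconclusive = flat fit with 30 to 70% signal loss, or poor fit; inactive = the rest.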 These entries were drawn from the full list. Results with a measured potency or affinity are listed apart.

This assay can be described thus: HEK293T cell viability reduction, dose response, cytotoxicity control for LMP1 NF-kB inhibitor project, CellTiter-Glo luminescence, cherry-picks (AID 504861). The settings on record: CellTiter-Glo ATP luminescence, 48 h; series mostly up to 26 µM. Background: Cellular ATP, detected with luciferase, serves as a proxy for viable cell number.
Turning to `O=[N+]([O-])c1cc(/C=N\O)ccc1Oc1ccc(F)cc1`, the compound was classed as inactive.

Turning to `COc1cc2cc(C(=O)Nc3ccc4c(c3)OCCO4)[nH]c2cc1OC`, the outcome was inactive.

Consider `O=C(NNC(=S)Nc1ccc(Cl)c(Cl)c1)c1ccccn1`, for which the result was inactive.

`CC(=O)Nc1ccc(NC(=O)C(c2ccccc2)c2ccccc2)cc1`: the call was inactive.

`COCCCn1cnnc1SCC(=O)Nc1ccc(S(=O)(=O)N2CCCC2)cc1`: the compound was classed as inactive.

Take `CC1CCN(C(=O)/C(=C\c2cccs2)NC(=O)c2ccccc2)CC1`: the call was inactive.

With `COc1ccc(C=C2OC(=O)C(C(C)=O)=C2O)cc1`, the outcome was inactive.

In the case of `Cc1cc(C(=O)CN2C(=O)c3ccccc3C2=O)c(C)n1Cc1cccs1`, the compound was called inactive.

Regarding `Cc1cccc(C)c1NC(=O)CN(C)CC(=O)Nc1ccccc1Oc1ccccc1`, the compound was classed as inactive.

In the case of `COCCn1c(SCC(=O)NCc2ccco2)nnc1-c1c[nH]c2ccccc12`, the result was inactive.

Regarding `c1ccc(OCCSc2nnc3sc4ccccc4n23)cc1`, the outcome was inactive.

On to `CC(C)Oc1ccc(C2CC(=O)NC2=O)cc1` (configuration not stated), for which the outcome was inactive.

Take `COCC(=O)N(C)c1nnc(-c2ccccn2)s1`: the compound was classed as inactive.

Consider `CCOC(=O)c1c2c(n(C)c1C)C(=O)C(=O)c1ccc(Br)cc1-2`, for which the call was inactive.

As to `CCOC(=O)N1CCC(n2c(=S)[nH]c3ccccc3c2=O)CC1`, the call was inactive.

Take `N#CC(C#N)c1ccnc2ccccc12`: the compound was classed as inactive.

Turning to `O=C(O)/C=C/c1ccc(Cn2ccnc2)cc1`, the compound was called inactive.

`CCN1CCN(Cc2ccc(NC(=O)c3ccc(C)c(NC(=O)c4ccno4)c3)cc2C(F)(F)F)CC1`: the outcome was inactive.

Regarding `CCN1CCN(Cc2ccc(NC(=O)c3ccc(C)c(NC(=O)N4CCNC4=O)c3)cc2C(F)(F)F)CC1`, the compound was called inactive.

Turning to `Cc1ccc(C(=O)Nc2cccc(C(F)(F)F)c2)cc1NC(=O)c1ccno1`, the compound was called inactive.

`CCN1CCN(Cc2ccc(NC(=O)c3ccc(C)c(NC(=O)c4nccn4C)c3)cc2C(F)(F)F)CC1`: the call was inactive.

As to `Cc1ccc(C(=O)Nc2cccc(C(F)(F)F)c2)cc1Nc1ncnc2nc[nH]c12`, the compound was called inactive.

Take `CCN1CCN(Cc2ccc(NC(=O)c3ccc(C)c(NC(=O)c4cccc5[nH]ccc45)c3)cc2C(F)(F)F)CC1`: the call was inactive.

For `COc1cccc(CC(=O)NNC(=O)c2ccc3c(c2)OCO3)c1`, the call was inactive.

With `COC(=O)c1c(O)ccc(Oc2ccccc2)c1C(=O)OC`, the compound was called inactive.

In the case of `CCC(=O)NC(=S)Nc1ccccc1C(F)(F)F`, the outcome was inactive.

`N#CC1=C(N)N2C(=C(C#N)C1c1cccc(Br)c1)Nc1ccccc12` (configuration not stated): the result was inactive.

On to `C[C@@H](C(=O)Nc1ccc2c(c1)OCCO2)n1c(=O)[nH]c2ccccc2c1=O`, for which the call was inactive.

On to `Cc1nnc(SCC(=O)N2CCC(c3noc4ccc(F)cc34)CC2)s1`, for which the outcome was inactive.

In the case of `S=C1SCN(Cc2ccco2)CN1Cc1ccco1`, the call was inactive.

On to `O=C(CN(Cc1cccs1)C(=O)CNS(=O)(=O)c1ccccc1)NCc1ccco1`, for which the call was inactive.

Turning to `COC(=O)c1ccc2nc(-c3cccc(N)c3)cn2c1`, the compound was classed as inactive.

Take `Cc1ccc(S(=O)(=O)N2CCN(C(=O)CSc3nnnn3C)C2)cc1`: the result was inactive.

With `O=C(O)C1CC(=O)N(c2ccc(Br)cc2)C1` (configuration not stated), the compound was called inactive.

With `CCOc1ccc(C(=O)NC(=S)N(Cc2ccccc2)Cc2ccccc2)cc1`, the outcome was inactive.

On to `COCCn1c(C)cc(C(=O)COc2ccc(C)nc2[N+](=O)[O-])c1C`, for which the call was inactive.

As for `C=CCN(c1ccc(C(=O)Nc2ccc3c(c2)n(C)c(=O)n3C)cc1)S(C)(=O)=O`, the outcome was inactive.

On to `CC(C)N1CCN(c2ccc(OC[C@H]3CO[C@](Cn4cncn4)(c4ccc(Cl)cc4Cl)O3)cc2)CC1`, for which the compound was classed as inactive.

As to `CC(C)Oc1ccc(C(=O)Nc2nnc(SCC(=O)N3CCOCC3)s2)cc1`, the call was inactive.

Consider `CCOc1ccc(N/C=C/C(=O)c2ccccc2)cc1`, for which the compound was classed as inactive.

Take `Clc1cccc(CN2CCCCCC2)c1`: the compound was called inactive.

For the compound `CC(=O)c1ccc(N2CCN(c3ccnc4cc(Cl)ccc34)CC2)cc1`, the call was inactive.

In the case of `c1ccc(C2c3[nH]c4ccccc4c3CCN2Cc2cccn2-c2ccccn2)nc1` (configuration not stated), the outcome was inactive.

Take `Cn1c(=O)c2ncn(CC(=O)O)c2n(C)c1=O`: the compound was classed as inactive.

For the compound `Cc1cc(C)c(S(=O)(=O)Nc2nnc(CC(C)C)s2)c(C)c1`, the call was inactive.

Regarding `CCn1c(=O)c2c(cnn2C)c2ccccc21`, the call was inactive.

As to `COc1cc(Cl)cc(C(c2c(C(=O)O)[nH]c3ccccc23)c2c(C(=O)O)[nH]c3ccccc23)c1O`, the compound was classed as inactive.

As for `O=C1CC(c2ccccc2)Oc2ccccc21` (configuration not stated), the outcome was inactive.

On to `CCOC(=O)c1c(NC(=O)C2C3CCC(O3)C2C(=O)O)sc(C)c1-c1ccc(F)cc1` (configuration not stated), for which the call was inactive.

For `Cc1nc2sc(C(N)=O)c(N)c2c2c1CCCC2`, the compound was classed as inactive.

`O=C(NC(Cc1c[nH]c2ccccc12)C(=O)Nc1ccc(F)c([N+](=O)[O-])c1)c1cccs1` (configuration not stated): the compound was called inactive.

With `COCC(=O)N1CCC(Oc2ccc(C(=O)N3C[C@H]4CC[C@H]3C4)cc2)CC1`, the result was inactive.

With `CC1=C(C(=O)OCc2ccc3c(c2)OCO3)C(c2ccc(Cl)cc2)NC(=O)N1` (configuration not stated), the call was inactive.

For the compound `COc1ccc(N2Cc3cccc(C(=O)NC(C)CCc4ccco4)c3C2=O)cc1` (configuration not stated), the call was inactive.

On to `COc1ccc(CCNC(=O)CSC(=O)c2ccccc2)cc1OC`, for which the compound was called inactive.

As to `CCCN(CC1CC1)c1nc(C)nc(Nc2c(Cl)cc(Cl)cc2Cl)c1Cl`, the compound was called inactive.

With `CC(C)Nc1nnc(SCC(=O)c2c(N)n(Cc3ccccc3)c(=O)n(C)c2=O)s1`, the compound was classed as inactive.

For the compound `COc1cccc(C(=O)OCn2nnc3ccccc3c2=O)c1OC`, the compound was called inactive.

With `COc1ccc(C(=O)Nc2ccc(N3CCN(C(=O)c4ccccc4C)CC3)cc2)cc1`, the call was inactive.

Turning to `COc1ccc2sc3c(=O)[nH]c4ccccc4c3c2c1`, the compound was classed as inactive.

`CCOc1ccccc1C(=O)N[C@H](C(=O)OCc1cc([N+](=O)[O-])cc2c1OCOC2)C(C)C`: the outcome was inactive.

With `Cc1ccc(S(=O)(=O)N2CCCCC2)cc1NC(=O)CNc1ccccc1N1CCCC1=O`, the compound was classed as inactive.

Consider `O=C(c1ccc(Cl)cc1)N1CCN(CCOc2ccccc2)CC1`, for which the compound was called inactive.

`Cn1c(CC(=O)Nc2ccc(F)cc2)nnc1SCC(=O)Nc1nncs1`: the compound was called inactive.

Turning to `O=C(O)c1ccc(C=NNC(=O)c2cccc3ccccc23)cc1`, the call was inactive.

Take `Cc1cccc(/C=N/NC(=O)CNc2cccc3ccccc23)n1`: the outcome was inactive.

Consider `O=C(/C=C/Nc1cccc(C(F)(F)F)c1)C(F)(F)F`, for which the outcome was inactive.

Turning to `O=C(CN1C(=O)c2ccccc2S1(=O)=O)c1ccccc1F`, the call was inactive.

On to `COc1ccc(NC(=O)N(CCN2CCCC2)Cc2cc3cc(OC)c(OC)cc3[nH]c2=O)cc1`, for which the result was inactive.

On to `CC(C)CC1C(=O)N(Cc2cn(CC3CCCCC3)nn2)CCS(=O)(=O)N1Cc1ccc(-c2ccc(F)nc2)cc1` (configuration not stated), for which the result was inactive.

Regarding `Cc1ccc(C(=O)Nc2ccc3ncccc3c2)cc1`, the call was inactive.

`O=C(Nc1ccccn1)NC1CCCCC1`: the call was inactive.

`CCC(C)N1C(=O)CCC1C(=O)N1CCN(c2ccc(F)cc2)CC1` (configuration not stated): the result was inactive.

As for `c1cncc(CNc2ncnc3ccc(-c4ccoc4)cc23)c1`, the call was inactive.

As for `O=c1cc(-c2ccccc2)[nH]c2ccc(F)cc12`, the call was inactive.

`CCOc1ccc(OCc2cccc(C(=O)N3CCCC3)c2)cc1`: the compound was called inactive.

As for `COc1ccc(-c2ccc3c(c2)S(=O)(=O)c2cccc(C(=O)NCc4cc(C)oc4C(F)(F)F)c2C3=O)cc1OC`, the compound was classed as inactive.

For the compound `COCCCNC(=O)CN1C(=O)COc2ccc(S(=O)(=O)N3CCOCC3)cc21`, the result was inactive.

With `CN1CCc2cccc3c2C1Cc1ccc(O)c(O)c1-3` (configuration not stated), the compound was classed as inactive.

In the case of `CSc1ccccc1NC(=O)CN1CCCCC1C` (configuration not stated), the result was inactive.

As for `COc1ccc2cc(-c3cc(C(=O)OCC(=O)Nc4c(C)n(C)n(-c5ccccc5)c4=O)c4ccccc4n3)ccc2c1`, the result was inactive.

Take `CCc1ccc(/C=C/C(=O)C2C(=O)c3ccccc3C2=O)cc1`: the compound was called inactive.

Take `N#CCCn1cc(C(=O)Nc2ccccn2)c(-c2ccccc2)n1`: the result was inactive.

On to `CC1=NN(C(N)=S)C(=O)C1N=Nc1cccc(C(=O)O)c1` (configuration not stated), for which the result was inactive.

On to `C[C@@]12C(=O)N(Cc3ccccc3)CC(=O)N1[C@H](/C=C/c1ccccc1)[C@@H]1C(=O)N(c3ccccc3)C(=O)[C@@H]12`, for which the compound was classed as inactive.

Consider `COc1cc(OC)cc(C(=O)N[C@H](C(=O)OCC(=O)c2ccc(C)c([N+](=O)[O-])c2)C(C)C)c1`, for which the call was inactive.

Take `Clc1ccc(-n2ncc3c(N4CCCC4)ncnc32)cc1`: the result was inactive.

As to `COc1cc(CC(=O)N(c2ccccc2)c2nc(C)cs2)cc(OC)c1OC`, the result was inactive.

On to `Cc1nc2sc(-c3ccccc3)cc2c(=O)n1N`, for which the compound was classed as inactive.

For `COCCN1CSC(=S)N(Cc2ccco2)C1`, the call was inactive.

Take `O=C(Nc1ccc(Cl)cc1)Nc1nnc(CSCc2ccc(Cl)cc2)s1`: the call was inactive.

As to `COc1cccc(/C=N\NC(=O)c2ccc(C)nc2)c1`, the outcome was inactive.

As for `COc1cc(NCCCCCCN)c2ncccc2c1OC`, the compound was classed as inactive.

On to `O=C(C=C1SCCS1)/C=C/c1ccco1`, for which the call was inactive.

Take `COc1cccc(C(=O)CC(=O)C(=O)Nc2ccc(C)cc2Cl)c1`: the compound was called inactive.

Consider `CCSC1=C(C#N)C(c2ccc(C)o2)CC(=O)N1` (configuration not stated), for which the outcome was inactive.

Consider `CCCC(=O)NCCCc1nc2ccccc2[nH]1`, for which the result was inactive.

Take `CCOc1ccc(/C=N/Nc2cc(N3CCOCC3)ncn2)c(O)c1`: the compound was called inactive.

For `Cc1cc(=O)[nH]c(N/N=C/c2ccc(C)o2)n1`, the call was inactive.

In the case of `Cc1cc(N=Cc2c(O)ccc3cc(Br)ccc23)no1`, the call was inactive.

On to `COc1ccc(NC(=O)c2cc3ccccc3oc2=O)cc1`, for which the result was inactive.

Consider `O=C1c2ccccc2C(Nc2cccnc2)N1Cc1ccccc1` (configuration not stated), for which the outcome was inactive.

On to `C[C@H](CO)N1C[C@H](C)[C@@H](CN(C)C(=O)NC2CCCCC2)Oc2c(NS(=O)(=O)c3cn(C)cn3)cccc2C1=O`, for which the result was inactive.

Consider `COc1ccc(C(c2sc3nc(C)nn3c2O)N2CCC(C(N)=O)CC2)cc1OC` (configuration not stated), for which the compound was called inactive.

As to `CCCN(CCC)c1ncnc2nc[nH]c12`, the compound was classed as inactive.

In the case of `Cc1ccc(-n2nc(C(=O)NCc3ccc(C)o3)c3c4ccccc4n(C)c3c2=O)cc1`, the compound was classed as inactive.

On to `Cc1ccc(-c2nnn(CC(=O)N(Cc3ccco3)C(C(=O)NC(C)(C)C)c3ccncc3)n2)o1` (configuration not stated), for which the call was inactive.
